# Laboratory results reported in ChEMBL document CHEMBL1961873, “Compounds: GSK PKIS; Assays: Nanosyn kinase panel” (2012).
# Tests used:
# [1] = target: Fibroblast growth factor receptor 4 (Homo sapiens) (UniProt P22455); details: at 1 µM;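 also: reported figure is the averaged percent inhibition of FGFR4, from the GSK PKIS kinase screening panel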
# [2] = target: Tyrosine-protein kinase Fgr (Homo sapiens) (UniProt P09769); details: at 0.1 µM
# [3] = target: Tyrosine-protein kinase Fgr (Homo sapiens) (UniProt P09769); details: at 1 µM
# [4] = target: Vascular endothelial growth factor receptor 1 (Homo sapiens) (UniProt P17948); details: at 0.1 µM
# Chain of Vascular endothelial growth factor receptor 1 (Homo sapiens) (P17948 whole entry): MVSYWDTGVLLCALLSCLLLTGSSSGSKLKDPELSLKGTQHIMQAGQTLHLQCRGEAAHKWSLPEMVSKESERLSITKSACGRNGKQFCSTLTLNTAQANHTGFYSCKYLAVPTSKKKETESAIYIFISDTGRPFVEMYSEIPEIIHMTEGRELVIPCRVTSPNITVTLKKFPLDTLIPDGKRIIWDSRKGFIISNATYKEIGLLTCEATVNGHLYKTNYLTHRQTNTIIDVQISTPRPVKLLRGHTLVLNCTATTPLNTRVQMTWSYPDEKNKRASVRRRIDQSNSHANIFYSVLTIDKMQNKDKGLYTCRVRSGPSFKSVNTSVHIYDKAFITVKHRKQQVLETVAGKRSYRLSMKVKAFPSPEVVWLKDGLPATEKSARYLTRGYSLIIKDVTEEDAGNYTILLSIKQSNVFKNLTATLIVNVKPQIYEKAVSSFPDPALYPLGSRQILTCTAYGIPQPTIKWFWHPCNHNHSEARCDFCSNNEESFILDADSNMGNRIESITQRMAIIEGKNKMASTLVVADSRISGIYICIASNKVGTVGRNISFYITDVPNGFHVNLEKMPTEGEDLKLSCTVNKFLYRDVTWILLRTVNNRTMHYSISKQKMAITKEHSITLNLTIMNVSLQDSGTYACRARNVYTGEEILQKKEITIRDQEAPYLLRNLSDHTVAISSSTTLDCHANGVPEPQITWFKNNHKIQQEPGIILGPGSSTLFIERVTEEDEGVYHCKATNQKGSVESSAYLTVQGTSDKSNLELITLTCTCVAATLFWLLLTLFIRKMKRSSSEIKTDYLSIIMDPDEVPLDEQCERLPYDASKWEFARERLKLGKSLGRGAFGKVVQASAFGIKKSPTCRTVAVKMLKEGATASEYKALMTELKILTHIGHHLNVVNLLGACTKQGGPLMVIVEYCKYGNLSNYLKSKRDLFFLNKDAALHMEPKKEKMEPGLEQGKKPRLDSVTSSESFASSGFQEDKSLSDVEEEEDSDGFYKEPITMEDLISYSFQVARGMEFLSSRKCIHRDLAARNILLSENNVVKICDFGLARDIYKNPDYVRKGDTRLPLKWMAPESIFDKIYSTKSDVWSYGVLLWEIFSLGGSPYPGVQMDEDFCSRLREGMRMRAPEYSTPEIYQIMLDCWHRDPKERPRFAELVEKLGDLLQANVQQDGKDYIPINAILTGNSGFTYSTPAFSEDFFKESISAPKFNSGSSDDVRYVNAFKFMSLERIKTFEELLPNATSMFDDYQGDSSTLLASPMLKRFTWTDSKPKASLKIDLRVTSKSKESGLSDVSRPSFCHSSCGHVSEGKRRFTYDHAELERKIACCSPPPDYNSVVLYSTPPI
# [5] = target: Vascular endothelial growth factor receptor 1 (Homo sapiens) (UniProt P17948); details: at 1 µM
# [6] = target: Receptor-type tyrosine-protein kinase FLT3 (Homo sapiens) (UniProt P36888); details: at 1 µM
# [7] = system: T1, Receptor-type tyrosine-protein kinase FLT3 (Homo sapiens), P36888 [D835Y]; details: at 0.1 µM
# T1 sequence (whole entry): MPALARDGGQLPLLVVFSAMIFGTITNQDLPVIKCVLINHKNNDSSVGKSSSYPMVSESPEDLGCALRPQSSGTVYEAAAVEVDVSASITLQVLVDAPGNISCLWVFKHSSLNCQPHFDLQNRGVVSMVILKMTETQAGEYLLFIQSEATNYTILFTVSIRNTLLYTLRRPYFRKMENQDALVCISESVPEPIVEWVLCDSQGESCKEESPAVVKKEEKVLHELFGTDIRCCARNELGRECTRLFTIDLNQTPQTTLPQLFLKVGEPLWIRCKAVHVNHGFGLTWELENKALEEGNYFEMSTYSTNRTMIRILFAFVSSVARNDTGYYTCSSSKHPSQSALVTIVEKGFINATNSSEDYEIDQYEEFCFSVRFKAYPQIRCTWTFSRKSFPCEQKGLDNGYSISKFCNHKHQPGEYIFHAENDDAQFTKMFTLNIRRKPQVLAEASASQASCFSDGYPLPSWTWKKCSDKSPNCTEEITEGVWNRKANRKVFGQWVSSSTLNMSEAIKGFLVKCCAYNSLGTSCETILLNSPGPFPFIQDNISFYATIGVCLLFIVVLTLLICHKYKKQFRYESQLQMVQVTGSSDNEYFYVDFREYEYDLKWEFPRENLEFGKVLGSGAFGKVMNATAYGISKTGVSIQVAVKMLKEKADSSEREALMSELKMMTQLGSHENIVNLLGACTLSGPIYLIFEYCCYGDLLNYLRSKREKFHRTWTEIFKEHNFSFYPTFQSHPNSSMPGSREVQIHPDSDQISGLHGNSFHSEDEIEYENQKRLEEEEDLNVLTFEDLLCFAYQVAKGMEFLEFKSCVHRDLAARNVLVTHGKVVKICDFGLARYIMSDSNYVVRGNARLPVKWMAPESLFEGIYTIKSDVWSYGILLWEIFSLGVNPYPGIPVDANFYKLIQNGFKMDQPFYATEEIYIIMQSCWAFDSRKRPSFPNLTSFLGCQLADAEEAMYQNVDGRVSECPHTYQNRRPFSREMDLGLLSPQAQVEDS
# [8] = target: Non-receptor tyrosine-protein kinase TYK2 (Homo sapiens) (UniProt P29597); details: at 1 µM;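 also: values are mean percent inhibition of TYK2 kinase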
# Chain of Non-receptor tyrosine-protein kinase TYK2 (Homo sapiens) (P29597 whole entry): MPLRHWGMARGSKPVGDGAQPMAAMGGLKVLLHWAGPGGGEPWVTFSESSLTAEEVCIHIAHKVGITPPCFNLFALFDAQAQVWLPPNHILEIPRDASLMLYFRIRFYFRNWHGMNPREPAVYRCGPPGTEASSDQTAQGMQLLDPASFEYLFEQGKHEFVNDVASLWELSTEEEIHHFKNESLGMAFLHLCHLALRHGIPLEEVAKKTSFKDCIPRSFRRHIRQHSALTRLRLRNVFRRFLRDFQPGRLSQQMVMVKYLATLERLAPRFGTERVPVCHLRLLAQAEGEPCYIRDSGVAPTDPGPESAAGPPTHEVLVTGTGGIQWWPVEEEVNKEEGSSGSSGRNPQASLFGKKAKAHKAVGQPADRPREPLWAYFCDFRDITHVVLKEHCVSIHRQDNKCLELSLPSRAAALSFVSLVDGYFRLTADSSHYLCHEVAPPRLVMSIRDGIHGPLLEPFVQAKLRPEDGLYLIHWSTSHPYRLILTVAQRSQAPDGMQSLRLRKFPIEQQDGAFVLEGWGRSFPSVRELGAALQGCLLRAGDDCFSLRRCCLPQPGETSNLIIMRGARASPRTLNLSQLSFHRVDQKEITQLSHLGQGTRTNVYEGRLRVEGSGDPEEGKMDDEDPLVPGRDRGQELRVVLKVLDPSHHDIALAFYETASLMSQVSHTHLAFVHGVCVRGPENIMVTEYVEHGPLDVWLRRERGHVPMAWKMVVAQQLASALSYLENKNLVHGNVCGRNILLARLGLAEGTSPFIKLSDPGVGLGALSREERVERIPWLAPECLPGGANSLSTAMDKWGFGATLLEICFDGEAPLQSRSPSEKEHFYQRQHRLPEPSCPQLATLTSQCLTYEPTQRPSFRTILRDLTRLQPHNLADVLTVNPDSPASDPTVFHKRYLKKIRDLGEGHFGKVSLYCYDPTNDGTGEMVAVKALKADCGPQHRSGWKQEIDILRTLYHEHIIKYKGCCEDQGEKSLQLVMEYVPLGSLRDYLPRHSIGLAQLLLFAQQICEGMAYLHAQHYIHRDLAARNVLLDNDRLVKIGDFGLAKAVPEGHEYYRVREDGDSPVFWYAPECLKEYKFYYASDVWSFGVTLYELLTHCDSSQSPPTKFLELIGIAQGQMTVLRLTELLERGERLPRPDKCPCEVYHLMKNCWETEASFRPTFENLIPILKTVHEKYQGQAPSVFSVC
# [9] = target: T2, Tyrosine-protein kinase receptor TYRO3 (Homo sapiens) (UniProt Q06418); details: at 0.1 µM
# T2 sequence (whole entry): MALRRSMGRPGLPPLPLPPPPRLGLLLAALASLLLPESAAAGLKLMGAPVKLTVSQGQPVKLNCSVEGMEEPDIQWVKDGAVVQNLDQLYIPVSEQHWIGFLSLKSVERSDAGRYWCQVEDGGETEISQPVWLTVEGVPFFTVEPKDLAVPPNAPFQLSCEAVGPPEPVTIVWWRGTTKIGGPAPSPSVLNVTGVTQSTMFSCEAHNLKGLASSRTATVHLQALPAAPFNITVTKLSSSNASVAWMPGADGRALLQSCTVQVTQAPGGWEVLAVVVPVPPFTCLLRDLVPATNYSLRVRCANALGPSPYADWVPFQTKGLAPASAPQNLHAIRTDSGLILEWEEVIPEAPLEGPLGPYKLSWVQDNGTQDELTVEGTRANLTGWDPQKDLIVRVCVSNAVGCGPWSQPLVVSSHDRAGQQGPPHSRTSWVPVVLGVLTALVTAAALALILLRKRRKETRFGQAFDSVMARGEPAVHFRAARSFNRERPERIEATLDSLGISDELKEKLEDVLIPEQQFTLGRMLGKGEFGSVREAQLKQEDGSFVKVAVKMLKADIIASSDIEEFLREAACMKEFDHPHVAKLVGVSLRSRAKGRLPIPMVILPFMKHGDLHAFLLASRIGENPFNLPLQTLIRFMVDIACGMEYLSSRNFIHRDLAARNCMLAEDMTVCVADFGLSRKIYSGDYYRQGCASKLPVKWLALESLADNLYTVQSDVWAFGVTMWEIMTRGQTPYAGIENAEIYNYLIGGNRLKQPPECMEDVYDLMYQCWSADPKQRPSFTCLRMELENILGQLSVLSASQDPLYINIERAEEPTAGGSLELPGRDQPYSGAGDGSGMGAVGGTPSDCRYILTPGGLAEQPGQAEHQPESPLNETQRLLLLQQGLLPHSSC
# [10] = target: T2, Tyrosine-protein kinase receptor TYRO3 (Homo sapiens); details: at 1 µM
# [11] = target: Tyrosine-protein kinase Yes (Homo sapiens) (UniProt P07947); details: at 0.1 µM
# Chain of Tyrosine-protein kinase Yes (Homo sapiens) (P07947 2-543 limits assumed): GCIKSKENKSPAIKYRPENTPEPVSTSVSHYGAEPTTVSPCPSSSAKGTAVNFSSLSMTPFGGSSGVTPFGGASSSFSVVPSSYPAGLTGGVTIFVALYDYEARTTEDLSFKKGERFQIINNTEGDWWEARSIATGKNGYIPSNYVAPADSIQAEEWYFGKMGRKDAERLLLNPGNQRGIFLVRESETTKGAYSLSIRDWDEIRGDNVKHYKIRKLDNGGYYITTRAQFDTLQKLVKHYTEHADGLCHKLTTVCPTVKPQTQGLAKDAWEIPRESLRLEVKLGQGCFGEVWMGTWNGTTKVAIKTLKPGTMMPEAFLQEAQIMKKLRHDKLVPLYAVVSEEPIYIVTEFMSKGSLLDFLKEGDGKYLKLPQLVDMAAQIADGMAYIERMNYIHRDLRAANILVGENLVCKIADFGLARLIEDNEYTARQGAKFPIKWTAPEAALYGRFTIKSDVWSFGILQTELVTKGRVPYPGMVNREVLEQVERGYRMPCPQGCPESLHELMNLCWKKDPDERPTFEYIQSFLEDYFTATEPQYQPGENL
# [12] = target: Tyrosine-protein kinase Yes (Homo sapiens) (UniProt P07947); details: at 1 µM
# [13] = target: T3, Tyrosine-protein kinase ZAP-70 (Homo sapiens) (UniProt P43403); details: at 0.1 µM
# T3 sequence (whole entry): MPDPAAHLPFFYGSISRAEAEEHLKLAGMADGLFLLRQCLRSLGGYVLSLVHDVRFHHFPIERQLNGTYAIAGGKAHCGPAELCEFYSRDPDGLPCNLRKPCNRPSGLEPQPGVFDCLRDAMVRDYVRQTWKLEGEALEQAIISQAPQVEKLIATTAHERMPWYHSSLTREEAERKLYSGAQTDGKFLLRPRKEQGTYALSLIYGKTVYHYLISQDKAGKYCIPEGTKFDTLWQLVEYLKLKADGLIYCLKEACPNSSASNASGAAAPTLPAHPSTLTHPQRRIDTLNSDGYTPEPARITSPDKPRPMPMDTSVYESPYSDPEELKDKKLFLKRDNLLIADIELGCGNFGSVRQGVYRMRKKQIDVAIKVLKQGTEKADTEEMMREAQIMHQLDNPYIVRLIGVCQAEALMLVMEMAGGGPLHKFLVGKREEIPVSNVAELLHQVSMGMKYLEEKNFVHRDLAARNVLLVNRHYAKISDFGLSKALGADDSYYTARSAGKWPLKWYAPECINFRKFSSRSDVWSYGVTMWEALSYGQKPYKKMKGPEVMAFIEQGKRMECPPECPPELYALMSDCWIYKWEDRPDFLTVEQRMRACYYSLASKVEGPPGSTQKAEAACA
# [14] = target: T3, Tyrosine-protein kinase ZAP-70 (Homo sapiens); details: at 1 µM
# [15] = target: Serine/threonine-protein kinase B-raf (Homo sapiens) (UniProt P15056); details: at 0.1 µM
# Chain of Serine/threonine-protein kinase B-raf (Homo sapiens) (P15056 whole entry): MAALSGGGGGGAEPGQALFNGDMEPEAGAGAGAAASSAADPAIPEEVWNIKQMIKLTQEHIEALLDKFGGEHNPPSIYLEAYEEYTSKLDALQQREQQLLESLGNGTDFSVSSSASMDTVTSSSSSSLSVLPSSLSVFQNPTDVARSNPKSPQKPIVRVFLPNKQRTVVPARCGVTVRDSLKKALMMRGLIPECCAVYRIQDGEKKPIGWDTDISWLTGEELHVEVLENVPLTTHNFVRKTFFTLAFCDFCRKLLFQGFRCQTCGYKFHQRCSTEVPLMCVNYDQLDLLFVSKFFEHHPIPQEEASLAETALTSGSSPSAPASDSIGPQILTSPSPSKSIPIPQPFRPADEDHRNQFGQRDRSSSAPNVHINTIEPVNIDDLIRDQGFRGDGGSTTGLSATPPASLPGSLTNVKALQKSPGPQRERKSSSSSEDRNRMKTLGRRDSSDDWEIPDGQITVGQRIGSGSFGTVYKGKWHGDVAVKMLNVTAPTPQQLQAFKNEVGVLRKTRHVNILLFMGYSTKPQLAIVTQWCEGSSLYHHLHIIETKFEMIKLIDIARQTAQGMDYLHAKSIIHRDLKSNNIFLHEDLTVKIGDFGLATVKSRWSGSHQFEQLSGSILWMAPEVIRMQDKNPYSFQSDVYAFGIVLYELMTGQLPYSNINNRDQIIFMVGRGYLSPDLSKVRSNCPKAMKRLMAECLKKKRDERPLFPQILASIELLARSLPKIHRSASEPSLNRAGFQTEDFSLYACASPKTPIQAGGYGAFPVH
# [16] = target: Serine/threonine-protein kinase B-raf (Homo sapiens) (UniProt P15056); details: at 1 µM
# [17] = system: Serine/threonine-protein kinase B-raf (Homo sapiens), P15056 [V600E]; details: at 0.1 µM
# Chain of Serine/threonine-protein kinase B-raf (Homo sapiens), P15056 [V600E] (P15056 whole entry V600E): as the sequence (P15056 whole entry) above, with V600E counted along it
# [18] = system: Serine/threonine-protein kinase B-raf (Homo sapiens), P15056 [V600E]; details: at 1 µM
# [19] = target: RAF proto-oncogene serine/threonine-protein kinase (Homo sapiens) (UniProt P04049); details: at 0.1 µM;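 also: values are mean CRAF kinase inhibition from profiling of the GSK Published Kinase Inhibitor Set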
# Chain of RAF proto-oncogene serine/threonine-protein kinase (Homo sapiens) (P04049 whole entry): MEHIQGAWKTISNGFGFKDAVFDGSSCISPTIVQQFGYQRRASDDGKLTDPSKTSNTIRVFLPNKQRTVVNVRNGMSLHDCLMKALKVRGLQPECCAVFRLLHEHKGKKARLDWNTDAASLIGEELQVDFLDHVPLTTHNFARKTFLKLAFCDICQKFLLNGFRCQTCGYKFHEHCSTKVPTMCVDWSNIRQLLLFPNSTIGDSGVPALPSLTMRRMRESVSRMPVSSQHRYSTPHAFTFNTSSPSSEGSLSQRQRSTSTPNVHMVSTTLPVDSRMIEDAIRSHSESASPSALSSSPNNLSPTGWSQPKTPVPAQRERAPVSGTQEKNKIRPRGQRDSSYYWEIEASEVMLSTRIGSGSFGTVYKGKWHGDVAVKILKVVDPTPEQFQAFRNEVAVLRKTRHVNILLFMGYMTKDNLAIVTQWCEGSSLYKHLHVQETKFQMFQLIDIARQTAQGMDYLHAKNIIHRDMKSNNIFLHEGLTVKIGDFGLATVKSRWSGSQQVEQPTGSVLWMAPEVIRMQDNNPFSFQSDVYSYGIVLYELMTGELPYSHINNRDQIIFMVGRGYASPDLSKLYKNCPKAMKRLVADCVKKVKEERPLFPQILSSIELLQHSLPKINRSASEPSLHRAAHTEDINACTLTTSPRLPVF
# [20] = target: Receptor-type tyrosine-protein kinase FLT3 (Homo sapiens) (UniProt P36888); details: at 0.1 µM
# Chain of Tyrosine-protein kinase Fgr (Homo sapiens) (P09769 2-529 limits assumed): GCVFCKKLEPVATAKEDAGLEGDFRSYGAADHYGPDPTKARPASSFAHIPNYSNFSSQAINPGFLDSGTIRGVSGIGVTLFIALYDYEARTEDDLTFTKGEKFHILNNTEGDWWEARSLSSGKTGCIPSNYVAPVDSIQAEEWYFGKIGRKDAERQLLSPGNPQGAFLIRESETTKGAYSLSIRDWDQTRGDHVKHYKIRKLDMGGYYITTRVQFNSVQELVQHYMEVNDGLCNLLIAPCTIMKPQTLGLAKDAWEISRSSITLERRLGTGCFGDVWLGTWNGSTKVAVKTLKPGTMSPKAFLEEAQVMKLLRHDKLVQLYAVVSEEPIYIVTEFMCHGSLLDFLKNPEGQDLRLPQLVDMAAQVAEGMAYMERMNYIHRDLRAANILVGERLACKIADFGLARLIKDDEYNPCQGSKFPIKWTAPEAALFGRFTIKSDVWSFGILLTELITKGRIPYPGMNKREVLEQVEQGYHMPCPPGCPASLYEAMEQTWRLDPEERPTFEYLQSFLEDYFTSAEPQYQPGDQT
SMILES,inhibition [1],inhibition [2],inhibition [3],inhibition [4],inhibition [5],inhibition [6],inhibition [7],inhibition [8],inhibition [9],inhibition [10],inhibition [11],inhibition [12],inhibition [13],inhibition [14],inhibition [15],inhibition [16],inhibition [17],inhibition [18],inhibition [19],inhibition [20]
CC(C)COC(=O)c1ccc2c(c1)/C(=C/Nc1ccc(S(N)(=O)=O)cc1)C(=O)N2,2.26%,4.59%,32%,4.68%,39.4%,56%,58.7%,4.42%,0.69%,17%,0.49%,22.1%,-2.35%,1.21%,2.66%,32.8%,1.68%,34%,-3.89%,–
FC(F)(F)c1cccc(-c2nn3ncccc3c2-c2ccnc(Nc3ccc4c(c3)OCCO4)n2)c1,2.21%,32.5%,75.3%,0.57%,12%,–,-3.8%,-3.08%,4.46%,22.9%,32.1%,82.8%,2%,3.05%,2.88%,6.42%,1.76%,7.02%,-1.62%,0.74%
[O-][S+]1CCN(Cc2ccc(-c3ccc4ncnc(Nc5ccc(OCc6cccc(F)c6)c(Cl)c5)c4c3)o2)CC1,0.31%,3.65%,6.21%,0.35%,-0.47%,5.03%,1.35%,-4.3%,3.67%,18.8%,6.03%,21.1%,0.38%,3.57%,6.54%,8.02%,5.36%,5.17%,-0.6%,4.64%
Fc1cccc(COc2ccc(Nc3ncnc4sc(-c5ccco5)cc34)cc2Cl)c1,-0.7%,3.8%,8.35%,2.39%,2.46%,4.08%,-8.41%,-1.9%,5.86%,1.85%,1.73%,4.21%,0.85%,2.41%,6.56%,5.32%,4.59%,3.4%,-0.33%,–
CN(C)CCOc1ccc(-c2nc(-c3ccncc3)c(-c3ccc4c(c3)CC/C4=N\O)[nH]2)cc1,0.44%,2.2%,5.88%,2.37%,2.95%,2.62%,1.65%,-5.49%,3.44%,5.27%,3.06%,16.4%,-1.98%,–,63.5%,88.8%,72.2%,90.1%,12.5%,2.67%
CCN1CCC(CC(=O)Nc2n[nH]c3nnc(-c4cccc(F)c4F)cc23)CC1,-2.43%,2.47%,1.19%,0.64%,-0.57%,1.44%,–,2.26%,1.36%,1.73%,2.07%,5.8%,-0.89%,0.5%,3.25%,2.64%,2.74%,1.57%,10.2%,3.74%
N#Cc1c(NC(=O)CN2CCOCC2)sc2c1CCCC2,2.81%,2.52%,4.31%,0.23%,4.24%,4.78%,0.3%,-0.83%,2.15%,3.91%,3.9%,3.95%,1.13%,-1.02%,5.62%,6.96%,5.95%,4.84%,4.41%,1.8%
